Records with an inconclusive call do not appear. Activity calls are given as the source filed them. Calls come from the whole dose curve; as a rule, active = well fitted cell-killing curve with a large enough effect; inconclusive = small, poorly fitted or top-dose-only effect, or effect the other way; inactive = no such curve, though single readings can be large or run the other way.
System: Tov-21-G
Experiment: Confirmatory qHTS for gynecologic anti-cancer compounds from libraries of approved drugs and bioactive compounds; note: nearly all actives have a fitted effect of over 55% in size
Details: gynecologic cancer cell panel viability, ATPlite luminescence, 48 h; series mostly up to 57.7 µM
In short: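 ATPlite luminescence read-out of cell viability; IC50 from 11-point 1:3 titrations, 57.5 uM to 0.977 nM, 48 h compound exposure at 37 C, 5% CO2. Cells seeded at 1,000/well 16 h before dosing.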
Potency is the fitted concentration of half-maximal effect.

| SMILES | Potency |
| --- | --- |
| CCN1CCN(C(=O)Cc2ccc(Nc3ncc(F)c(Nc4ccc(C(=O)Nc5ccccc5Cl)cc4)n3)cc2)CC1 | inactive |
| Cc1sc2c(c1C)C(c1ccc(Cl)cc1)=NC(CC(=O)OC(C)(C)C)c1nnc(C)n1-2 (stereo unspecified) | 1220 nM (active) |
| CCOc1ccccc1-n1c(C(C)N2CCN(C(=O)COc3ccc(Cl)cc3)CC2)nc2ccccc2c1=O (stereo unspecified) | 1720 nM (active) |
| O=C(O)Cc1ccccc1 | inactive |
| CCNC(=O)C[C@@H]1N=C(c2ccc(Cl)cc2)c2cc(OC)ccc2-n2c(C)nnc21 | 685 nM (active) |
| C/C=C(/C)C(=O)O[C@H]1C(C)=C2[C@H]([C@@H]1OC(=O)CCCCCCC)[C@@](C)(OC(C)=O)C[C@H](OC(=O)CCC)[C@@]1(O)[C@H]2OC(=O)[C@@]1(C)O | 13700 nM (active) |
